# Test results as given in PMC7862700, “An all-to-all approach to the identification of sequence-specific readers for epigenetic DNA modifications on cytosine”.
# How the values were obtained:
# Assay in all cases: DAPPL (digital affinity profiling via proximity ligation, sequencing); 10 mM Tris-HCl pH 7.5, 50 mM NaCl, 1 mM DTT, 4% glycerol, room temperature, 30 min; GST-TFs on glutathione beads, 16-mer random dsDNA library, 0.1% formaldehyde crosslink after washing; high values mean tight binding
# Conditions in all cases: protein: recombinant; tags: N-terminal GST; dsDNA, one strand shown
# [1] = target: T1, FLI1 (Homo sapiens, UniProt Q01543 1-452)
# T1 sequence: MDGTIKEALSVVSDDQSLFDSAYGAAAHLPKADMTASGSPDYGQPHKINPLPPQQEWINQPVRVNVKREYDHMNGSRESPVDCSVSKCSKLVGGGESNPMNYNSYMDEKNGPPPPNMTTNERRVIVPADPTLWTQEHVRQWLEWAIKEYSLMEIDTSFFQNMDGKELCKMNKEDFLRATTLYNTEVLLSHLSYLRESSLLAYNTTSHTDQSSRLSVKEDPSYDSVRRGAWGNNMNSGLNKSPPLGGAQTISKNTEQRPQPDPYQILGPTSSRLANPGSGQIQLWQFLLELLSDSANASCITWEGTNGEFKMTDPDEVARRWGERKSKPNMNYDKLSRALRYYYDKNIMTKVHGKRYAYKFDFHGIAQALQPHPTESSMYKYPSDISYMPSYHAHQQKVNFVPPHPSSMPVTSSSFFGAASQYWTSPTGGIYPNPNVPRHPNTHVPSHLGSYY
# How it was run: (§1)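 Human transcription factors carrying a GST fusion were produced in yeast, bound to glutathione beads, tagged with DNA barcodes and pooled together with a tag-only sample. Each pool was held with 200 nmole of a random double-stranded 16-mer DNA library in Tris/NaCl/DTT/glycerol buffer for 30 min at room temperature, then washed, crosslinked in 0.1% formaldehyde, proximity-ligated with BsaI/T4 ligase (1 h, 37 °C), PCR-amplified and sequenced on an Illumina NextSeq500. Binding signal is the read frequency of each hexamer for a given factor divided by its frequency in the tag-only sample.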
# [2] = target: T2, ELK3 (Homo sapiens, UniProt P41970 1-407)
# T2 sequence: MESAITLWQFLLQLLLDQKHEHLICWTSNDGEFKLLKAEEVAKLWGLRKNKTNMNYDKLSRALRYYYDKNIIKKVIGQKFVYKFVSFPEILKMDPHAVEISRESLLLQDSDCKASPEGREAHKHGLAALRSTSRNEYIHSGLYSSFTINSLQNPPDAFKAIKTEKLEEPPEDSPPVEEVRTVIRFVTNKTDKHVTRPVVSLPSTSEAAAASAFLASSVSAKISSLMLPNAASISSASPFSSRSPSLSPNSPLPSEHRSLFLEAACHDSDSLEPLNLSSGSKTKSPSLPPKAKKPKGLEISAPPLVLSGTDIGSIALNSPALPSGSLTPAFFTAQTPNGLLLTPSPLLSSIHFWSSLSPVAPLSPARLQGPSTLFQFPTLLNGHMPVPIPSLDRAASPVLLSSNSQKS
# How it was run: as §1
# [3] = target: T3, SPIC (Homo sapiens, UniProt Q8N5J4 1-248)
# T3 sequence: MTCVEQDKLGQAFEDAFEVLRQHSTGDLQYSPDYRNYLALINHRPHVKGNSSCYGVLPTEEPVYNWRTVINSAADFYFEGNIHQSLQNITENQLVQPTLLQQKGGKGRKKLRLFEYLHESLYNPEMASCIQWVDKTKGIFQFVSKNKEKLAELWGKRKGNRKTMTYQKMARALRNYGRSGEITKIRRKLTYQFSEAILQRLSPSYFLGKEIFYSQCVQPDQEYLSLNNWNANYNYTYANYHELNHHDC
# How it was run: as §1
# [4] = target: T4, ETV7 (Homo sapiens, UniProt Q9Y603 1-341)
# T4 sequence: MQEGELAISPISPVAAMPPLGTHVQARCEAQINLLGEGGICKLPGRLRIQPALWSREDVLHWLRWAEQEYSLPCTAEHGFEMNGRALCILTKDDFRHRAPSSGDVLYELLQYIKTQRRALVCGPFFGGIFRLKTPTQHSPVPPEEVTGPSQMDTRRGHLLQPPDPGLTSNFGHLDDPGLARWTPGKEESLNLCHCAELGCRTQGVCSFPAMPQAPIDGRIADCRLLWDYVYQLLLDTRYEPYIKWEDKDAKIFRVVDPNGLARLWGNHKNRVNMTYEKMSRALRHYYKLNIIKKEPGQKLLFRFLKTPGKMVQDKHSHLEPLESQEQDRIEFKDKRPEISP
# How it was run: as §1
# [5] = target: T5, ETV3 (Homo sapiens, UniProt P41162-2 1-143)
# T5 sequence: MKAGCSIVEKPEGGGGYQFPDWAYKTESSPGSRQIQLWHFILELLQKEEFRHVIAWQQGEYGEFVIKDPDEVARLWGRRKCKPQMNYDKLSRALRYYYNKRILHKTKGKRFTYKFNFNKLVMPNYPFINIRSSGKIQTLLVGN
# How it was run: as §1
# [6] = target: ELF4 (Homo sapiens, UniProt Q99607 1-663)
# Sequence of ELF4 (Q99607 whole entry): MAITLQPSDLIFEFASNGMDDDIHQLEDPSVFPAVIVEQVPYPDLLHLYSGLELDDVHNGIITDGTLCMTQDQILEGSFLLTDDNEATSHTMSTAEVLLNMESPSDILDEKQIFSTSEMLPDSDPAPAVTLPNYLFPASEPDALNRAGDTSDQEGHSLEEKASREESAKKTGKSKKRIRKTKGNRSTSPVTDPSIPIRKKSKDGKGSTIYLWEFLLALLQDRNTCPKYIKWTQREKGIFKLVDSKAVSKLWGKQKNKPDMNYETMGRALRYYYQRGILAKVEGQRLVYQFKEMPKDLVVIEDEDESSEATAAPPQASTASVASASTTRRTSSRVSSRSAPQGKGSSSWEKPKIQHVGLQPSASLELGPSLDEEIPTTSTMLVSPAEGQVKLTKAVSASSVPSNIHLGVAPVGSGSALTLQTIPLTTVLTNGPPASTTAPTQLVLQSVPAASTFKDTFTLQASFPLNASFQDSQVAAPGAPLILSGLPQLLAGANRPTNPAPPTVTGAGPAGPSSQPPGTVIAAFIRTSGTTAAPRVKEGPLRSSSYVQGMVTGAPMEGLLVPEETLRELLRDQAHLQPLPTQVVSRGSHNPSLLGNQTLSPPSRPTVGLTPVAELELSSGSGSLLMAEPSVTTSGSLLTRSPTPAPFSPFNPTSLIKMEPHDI
# How it was run: as §1
# [7] = target: T6, ETV2 (Homo sapiens, UniProt O00321 1-342)
# T6 sequence: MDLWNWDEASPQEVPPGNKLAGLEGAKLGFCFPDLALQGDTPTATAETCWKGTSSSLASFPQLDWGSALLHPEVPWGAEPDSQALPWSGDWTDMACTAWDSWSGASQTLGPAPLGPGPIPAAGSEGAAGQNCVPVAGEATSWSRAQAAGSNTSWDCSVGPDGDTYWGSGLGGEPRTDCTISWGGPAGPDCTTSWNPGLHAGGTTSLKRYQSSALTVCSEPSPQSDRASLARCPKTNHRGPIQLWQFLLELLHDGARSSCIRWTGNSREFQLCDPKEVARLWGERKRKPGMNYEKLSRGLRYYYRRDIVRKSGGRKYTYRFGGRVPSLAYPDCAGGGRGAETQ
# How it was run: as §1
# [8] = target: T7, ELK4 (Homo sapiens, UniProt P28324-2 1-405)
# T7 sequence: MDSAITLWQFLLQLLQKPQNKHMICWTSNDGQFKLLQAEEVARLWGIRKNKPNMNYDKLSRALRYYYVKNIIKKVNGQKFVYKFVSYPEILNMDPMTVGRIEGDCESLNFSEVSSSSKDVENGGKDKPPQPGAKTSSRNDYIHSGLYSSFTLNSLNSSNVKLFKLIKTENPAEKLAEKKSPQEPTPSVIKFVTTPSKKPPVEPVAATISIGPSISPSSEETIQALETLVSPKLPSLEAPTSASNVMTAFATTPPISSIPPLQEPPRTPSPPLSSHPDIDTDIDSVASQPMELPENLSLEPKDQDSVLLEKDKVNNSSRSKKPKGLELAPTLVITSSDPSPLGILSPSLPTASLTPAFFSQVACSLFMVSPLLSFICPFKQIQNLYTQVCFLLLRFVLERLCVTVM
# How it was run: as §1
# [9] = target: T8, ELK1 (Homo sapiens, UniProt P19419 1-428)
# T8 sequence: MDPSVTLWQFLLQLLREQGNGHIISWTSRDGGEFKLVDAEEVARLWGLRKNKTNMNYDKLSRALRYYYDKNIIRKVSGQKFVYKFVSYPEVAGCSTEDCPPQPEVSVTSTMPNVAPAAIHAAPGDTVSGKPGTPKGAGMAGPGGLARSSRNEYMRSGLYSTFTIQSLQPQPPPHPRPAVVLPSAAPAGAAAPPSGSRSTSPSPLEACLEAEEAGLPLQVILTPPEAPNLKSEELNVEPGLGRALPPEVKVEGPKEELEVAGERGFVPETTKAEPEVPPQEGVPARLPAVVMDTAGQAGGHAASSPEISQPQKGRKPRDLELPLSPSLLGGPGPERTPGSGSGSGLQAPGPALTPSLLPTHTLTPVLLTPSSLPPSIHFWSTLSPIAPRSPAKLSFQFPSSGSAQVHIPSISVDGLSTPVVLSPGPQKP
# How it was run: as §1
# [10] = target: T9, EHF (Homo sapiens, UniProt Q9NZC4 1-300)
# T9 sequence: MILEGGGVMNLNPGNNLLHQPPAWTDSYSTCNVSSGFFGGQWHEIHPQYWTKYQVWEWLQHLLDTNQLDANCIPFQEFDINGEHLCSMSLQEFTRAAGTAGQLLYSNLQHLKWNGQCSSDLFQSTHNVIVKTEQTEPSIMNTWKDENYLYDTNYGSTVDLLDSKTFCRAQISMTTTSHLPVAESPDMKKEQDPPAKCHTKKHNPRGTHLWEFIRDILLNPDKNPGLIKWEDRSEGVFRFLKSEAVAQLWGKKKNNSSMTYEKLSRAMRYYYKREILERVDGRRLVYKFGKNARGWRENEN
# How it was run: as §1
# [11] = target: T10, ETS2 (Homo sapiens, UniProt P15036 1-469)
# T10 sequence: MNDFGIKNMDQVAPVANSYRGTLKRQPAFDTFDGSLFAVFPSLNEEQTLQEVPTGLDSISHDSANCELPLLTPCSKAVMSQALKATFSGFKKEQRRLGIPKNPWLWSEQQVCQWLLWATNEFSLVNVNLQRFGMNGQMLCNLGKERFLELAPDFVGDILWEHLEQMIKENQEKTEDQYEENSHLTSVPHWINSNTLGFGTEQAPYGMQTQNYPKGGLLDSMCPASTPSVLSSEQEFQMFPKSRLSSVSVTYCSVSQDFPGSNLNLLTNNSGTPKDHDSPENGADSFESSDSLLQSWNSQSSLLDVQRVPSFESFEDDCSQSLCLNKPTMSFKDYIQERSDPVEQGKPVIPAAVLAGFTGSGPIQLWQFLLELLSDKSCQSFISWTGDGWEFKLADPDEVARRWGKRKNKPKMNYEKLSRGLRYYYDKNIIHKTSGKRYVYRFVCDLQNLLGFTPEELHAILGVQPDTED
# How it was run: as §1
# [12] = target: ELF1 (Homo sapiens, UniProt P32519 1-619)
# Sequence of ELF1 (P32519 whole entry): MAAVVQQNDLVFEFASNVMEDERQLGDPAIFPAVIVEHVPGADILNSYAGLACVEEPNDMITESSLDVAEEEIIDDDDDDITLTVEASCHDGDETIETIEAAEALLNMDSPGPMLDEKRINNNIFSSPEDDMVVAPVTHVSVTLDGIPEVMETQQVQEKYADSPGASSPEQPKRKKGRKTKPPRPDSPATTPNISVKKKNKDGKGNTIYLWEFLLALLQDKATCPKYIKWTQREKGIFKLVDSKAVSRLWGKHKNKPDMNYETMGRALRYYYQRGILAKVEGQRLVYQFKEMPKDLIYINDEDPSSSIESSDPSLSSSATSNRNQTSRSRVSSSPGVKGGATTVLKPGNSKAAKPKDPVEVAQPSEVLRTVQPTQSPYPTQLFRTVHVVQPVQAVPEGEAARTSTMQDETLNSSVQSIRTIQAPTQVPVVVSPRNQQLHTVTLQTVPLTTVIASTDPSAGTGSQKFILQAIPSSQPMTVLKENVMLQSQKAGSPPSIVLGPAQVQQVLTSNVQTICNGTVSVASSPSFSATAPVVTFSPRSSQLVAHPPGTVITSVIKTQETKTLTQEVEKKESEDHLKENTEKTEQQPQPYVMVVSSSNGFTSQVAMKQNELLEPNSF
# How it was run: as §1
# [13] = target: SPI1 (Homo sapiens, UniProt P17947 1-270)
# How it was run: as §1
# [14] = target: T11, ETV3L (Homo sapiens, UniProt Q6ZN32 1-361)
# T11 sequence: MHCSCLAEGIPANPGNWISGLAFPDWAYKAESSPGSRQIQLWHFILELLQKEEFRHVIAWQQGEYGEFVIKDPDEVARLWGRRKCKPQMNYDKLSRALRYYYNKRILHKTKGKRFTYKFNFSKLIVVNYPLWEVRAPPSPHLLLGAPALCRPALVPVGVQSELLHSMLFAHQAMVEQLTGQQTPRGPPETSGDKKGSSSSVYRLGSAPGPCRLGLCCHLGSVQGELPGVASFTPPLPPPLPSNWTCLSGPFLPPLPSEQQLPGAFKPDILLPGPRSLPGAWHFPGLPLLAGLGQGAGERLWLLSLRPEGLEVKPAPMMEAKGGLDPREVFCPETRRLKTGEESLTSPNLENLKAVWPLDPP
# How it was run: as §1
# [15] = target: T12, ELF5 (Homo sapiens, UniProt Q9UKW6-2 1-255)
# T12 sequence: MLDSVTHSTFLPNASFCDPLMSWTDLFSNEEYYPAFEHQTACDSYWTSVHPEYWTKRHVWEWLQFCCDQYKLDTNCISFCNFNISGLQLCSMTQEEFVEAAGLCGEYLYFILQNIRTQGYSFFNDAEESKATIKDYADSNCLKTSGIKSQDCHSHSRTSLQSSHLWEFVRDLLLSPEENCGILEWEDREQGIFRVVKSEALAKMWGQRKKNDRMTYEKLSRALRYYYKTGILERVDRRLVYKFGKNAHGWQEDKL
# How it was run: as §1
# [16] = target: ETV6 (Homo sapiens, UniProt P41212 1-452)
# Sequence of ETV6 (P41212 whole entry): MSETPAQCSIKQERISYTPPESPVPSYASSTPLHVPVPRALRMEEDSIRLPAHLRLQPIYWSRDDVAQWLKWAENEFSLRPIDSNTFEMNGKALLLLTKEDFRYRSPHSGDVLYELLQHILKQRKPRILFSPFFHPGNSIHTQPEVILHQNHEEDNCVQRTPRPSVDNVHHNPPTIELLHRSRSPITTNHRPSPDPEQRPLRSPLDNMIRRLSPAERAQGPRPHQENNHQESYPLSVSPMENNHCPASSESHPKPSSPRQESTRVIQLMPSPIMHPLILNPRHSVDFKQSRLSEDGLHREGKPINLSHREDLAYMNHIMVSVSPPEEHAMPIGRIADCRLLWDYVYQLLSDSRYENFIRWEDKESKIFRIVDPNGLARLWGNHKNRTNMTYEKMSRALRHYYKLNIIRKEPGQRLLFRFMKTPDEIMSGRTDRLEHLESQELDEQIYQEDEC
# How it was run: as §1
sequence,measurement,setting,value
GTGTAC,binding signal,[1],"1.07 fold enrichment (6-mer frequency, TF over GST control)"
same,binding signal,[2],"1.03 fold enrichment (6-mer frequency, TF over GST control)"
same,binding signal,[3],"1.2 fold enrichment (6-mer frequency, TF over GST control)"
AGGCCC,binding signal,[1],"1.01 fold enrichment (6-mer frequency, TF over GST control)"
same,binding signal,[3],"1.08 fold enrichment (6-mer frequency, TF over GST control)"
same,binding signal,[4],"1.03 fold enrichment (6-mer frequency, TF over GST control)"
same,binding signal,[5],"1.01 fold enrichment (6-mer frequency, TF over GST control)"
TGGCGT,binding signal,[1],"1.01 fold enrichment (6-mer frequency, TF over GST control)"
same,binding signal,[3],"1.04 fold enrichment (6-mer frequency, TF over GST control)"
same,binding signal,[6],"1.01 fold enrichment (6-mer frequency, TF over GST control)"
same,binding signal,[7],"1.05 fold enrichment (6-mer frequency, TF over GST control)"
GCCTGT,binding signal,[1],"1.02 fold enrichment (6-mer frequency, TF over GST control)"
same,binding signal,[2],"1.03 fold enrichment (6-mer frequency, TF over GST control)"
same,binding signal,[8],"1.05 fold enrichment (6-mer frequency, TF over GST control)"
same,binding signal,[5],"1.04 fold enrichment (6-mer frequency, TF over GST control)"
CATCAG,binding signal,[1],"1 fold enrichment (6-mer frequency, TF over GST control)"
same,binding signal,[9],"1.04 fold enrichment (6-mer frequency, TF over GST control)"
same,binding signal,[10],"1.03 fold enrichment (6-mer frequency, TF over GST control)"
same,binding signal,[2],"1.06 fold enrichment (6-mer frequency, TF over GST control)"
same,binding signal,[8],"1.06 fold enrichment (6-mer frequency, TF over GST control)"
same,binding signal,[11],"1 fold enrichment (6-mer frequency, TF over GST control)"
GACACT,binding signal,[1],"1.01 fold enrichment (6-mer frequency, TF over GST control)"
same,binding signal,[9],"1.02 fold enrichment (6-mer frequency, TF over GST control)"
same,binding signal,[12],"1.03 fold enrichment (6-mer frequency, TF over GST control)"
same,binding signal,[13],"1.02 fold enrichment (6-mer frequency, TF over GST control)"
same,binding signal,[2],"1.06 fold enrichment (6-mer frequency, TF over GST control)"
same,binding signal,[8],"1.05 fold enrichment (6-mer frequency, TF over GST control)"
same,binding signal,[7],"1.1 fold enrichment (6-mer frequency, TF over GST control)"
same,binding signal,[14],"1.08 fold enrichment (6-mer frequency, TF over GST control)"
same,binding signal,[11],"1.05 fold enrichment (6-mer frequency, TF over GST control)"
same,binding signal,[4],"1.04 fold enrichment (6-mer frequency, TF over GST control)"
same,binding signal,[15],"1.05 fold enrichment (6-mer frequency, TF over GST control)"
same,binding signal,[5],"1.03 fold enrichment (6-mer frequency, TF over GST control)"
same,binding signal,[16],"1.13 fold enrichment (6-mer frequency, TF over GST control)"
